Experimental data as given in PubChem BioAssay (NCI).
Compounds without any hit were thinned out: in the full panel of roughly 83,000, 20% have a hit.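 Each cell line was grown in a 96-well plate and treated with one concentration of compound for 48 hours. Values below 10 were considered active.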 A number with no mark means an inactive call. Calls of active or inactive are those of the source.

Test system: HL-60(TB) leukemia
Assay: NCI-60 one-dose screen, 48 h (100 = growth as untreated, 0 = no growth, -100 = all killed)
Details: 10 µM unless noted

How did the growth turn out when `COc1cc2nc(Nc3cccc(Cl)c3)nc(N)c2cc1OC` was run?
Its growth is 87.1%.

`COc1cc2cc(Oc3ccc(NC(=O)Nc4ccc(Cl)c(Cl)c4)cc3)c(C)nc2cc1OCCN1CCCCC1` was tested. Which growth did it give?
Its growth is 44.1%.

With `Cc1cccc(-n2c(C)nc3ccc(NC(=O)NCCCl)cc3c2=O)c1` as the molecule, how does the growth read?
Its growth is 113%.

How did the growth turn out when `CCC(CO)Nc1nc2ccc(Cl)cc2c2ccccc12` (stereo unspecified) was run?
The growth was 25%.

Which growth does the source give for `CCCC1(c2ccccc2)NC(=O)NC1=O` (stereo unspecified) here?
The growth was 144%.

How did the growth turn out when `O=C(N/N=C/c1c(Cl)cccc1Cl)c1ccccc1Nc1cccc(C(F)(F)F)c1` was run?
Its growth is 95.3%.

With `COc1ccc(OC)c(C(=O)Nc2cccc(-c3cc(=O)c4ccccc4o3)c2)c1` as the molecule, how does the growth read?
The growth was 89.4%.

For `Cn1c(C(N)=O)cc2c1-c1nc(NC3CCCCC3)ncc1CCC2`, which growth is on record?
Its growth is 105%.

For `CCCCCCCCCCCCNc1ncnc2[nH]ncc12`, which growth is on record?
The growth was 74.4%.

`COc1ccc(Nc2nccc(N3CCN(c4c5ccc(Cl)cc5nc5ccc(OC)cc45)CC3)n2)cc1` was tested. Which growth did it give?
Its growth is 15.4%.

With `c1ccc2[nH]c(-c3ccc(Nc4nc(N5CCCCC5)nc(N5CCOCC5)n4)cc3)nc2c1` as the molecule, how does the growth read?
The growth was -22.7% (active).

For `Cc1ccc(C)c(-n2c(-c3ccc(Br)cc3)csc2=NC(=O)c2ccccc2F)c1`, which growth is on record?
Its growth is -21.6% (active).

With `COc1cc(/C=C2\C(=O)N(CCCCn3c4ccccc4c(=O)c4ccccc43)c3ccccc32)cc(OC)c1O` as the molecule, how does the growth read?
The growth was 53.5%.

Which growth does the source give for `CC1(C)CC[C@]2(c3nnc(-c4ccncc4)o3)CC[C@]3(C)C(=CC[C@@H]4[C@@]5(C)CCC(=O)C(C)(C)[C@@H]5CC[C@]43C)[C@@H]2C1` here?
Its growth is 30.7%.

With `Cc1ccc(Cl)cc1N1CCN(C(=O)[C@@H]2C[C@@H]2c2ccc(F)cc2)CC1` as the molecule, how does the growth read?
The growth was 69.9%.

For `Clc1ccc([C@@H]2C[C@@H]3Cc4cc(Br)c5ccccc5c4N2O3)c(Cl)c1`, which growth is on record?
Its growth is 54.3%.

How did the growth turn out when `Nc1c2c(nc3ccc(Cl)cc13)CC(c1ccccc1)CC2=O` (stereo unspecified) was run?
Its growth is 11%.

How did the growth turn out when `CO[C@H]1CC(c2ccc[nH]2)=N[C@]12O[C@@H](C)C[C@@H]1CCCCCCCc3ccc([nH]3)[C@H]12` was run?
The growth was 17.5%.

For `O=C(Cc1ccc([N+](=O)[O-])cc1)Oc1ccccc1`, which growth is on record?
The growth was 105%.

Which growth does the source give for `COc1cnc2c(c1)C(=O)c1c-2n(CCCNCCN2CCOCC2)c(=O)c2cc([N+](=O)[O-])ccc12` here?
The growth was -15.7% (active).

With `CCN(CC)CCn1c2ccc(OC)cc2c2sc3cc(OC)ccc3c(=O)c21` as the molecule, how does the growth read?
Its growth is 7.58% (active).

`O=C(Nc1ccsc1C(=O)NC1CCCCC1)c1ccc(F)cc1` was tested. Which growth did it give?
The growth was 90.2%.

`CN(C)CCSC1=Nc2ccc(Cl)cc2C(c2ccccc2Cl)N(C)C1` (stereo unspecified) was tested. Which growth did it give?
Its growth is 35.1%.

`Clc1ccc2c(c1)C(c1c[nH]c3ccccc13)(c1c[nH]c3ccccc13)CCO2` was tested. Which growth did it give?
Its growth is 82%.

`C=CCOc1ccc(/C(Cl)=N/N=C(\Cl)c2cc(OC)c(OC)c(OC)c2)cc1` was tested. Which growth did it give?
Its growth is 39.6%.

For `COc1cc(Cl)cc(-c2nn(-c3cccc(NC(=O)c4cc(C(F)(F)F)cc(C(F)(F)F)c4)c3)cc2-c2ccncc2)c1`, which growth is on record?
Its growth is 84.3%.

`CC(C)Cc1cc(CNC(=O)C2[C@H]3CN(C(=O)c4ccccc4)C[C@@H]23)nn1-c1ccccc1` (stereo partly specified) was tested. Which growth did it give?
Its growth is 94.2%.

How did the growth turn out when `CCOC(=O)c1c(C)nc2ccccc2c1/C=C/c1ccc(F)cc1` was run?
Its growth is 85.7%.

Which growth does the source give for `O=C(COc1ccc(-c2nc3cc(Cl)c(Cl)cc3[nH]2)cc1)N=Nc1c(O)[nH]c2ccc(Cl)cc12` here?
Its growth is 55.5%.

`O=C(Nc1nc2ccc(OC(F)(F)F)cc2s1)c1ccc(F)cc1` was tested. Which growth did it give?
The growth was 14.3%.

`O=C(Nc1ccc(C23CC4CC(CC(c5ccccc5)(C4)C2)C3)cc1)c1cccs1` was tested. Which growth did it give?
The growth was 51%.

How did the growth turn out when `NC1=NC(=O)NC1(c1ccccc1)c1ccccc1` was run?
Its growth is 98.4%.

How did the growth turn out when `CCN(CC)CCCNCCCNc1cc(OC)cc2cccnc12` was run?
Its growth is -3.42% (active).

How did the growth turn out when `COc1cc2oc3cc(C)oc(=O)c3c2cc1OC` was run?
The growth was 80.3%.

How did the growth turn out when `O=C1C2(c3ccccc3)C(c3ccccc3)=C(c3ccccc3)C1(c1ccccc1)C1CC=CC12` (stereo unspecified) was run?
Its growth is 76.3%.

Which growth does the source give for `O=C1C2=C(C(=O)c3c(O)ccc(O)c31)N(c1cccnc1)Cc1ccccc1O2` here?
The growth was -23.5% (active).

How did the growth turn out when `COc1ccc(-c2cc(C(=O)Nc3ccc(Br)cc3)nc3[nH]c(=O)sc23)cc1` was run?
The growth was 25.5%.

How did the growth turn out when `C#CCO[C@H]1CC(CC#C)(CC#C)C(=O)[C@@H]2[C@H]1[C@H]1C[C@@H]3[C@@]4(C)CCC[C@@](C)(C(=O)OC)[C@@H]4CC[C@@]23C=C1C(C)C` was run?
Its growth is 54.8%.

How did the growth turn out when `CN(C)CC1CCC(CN(C)C)C1=O` (stereo unspecified) was run?
Its growth is 84.2%.

Which growth does the source give for `CC1(C)Cc2c(Br)c(Br)c(Br)c(OCC(O)CN3CCOCC3)c2O1` (stereo unspecified) here?
Its growth is -34.1% (active).

Which growth does the source give for `O=C(CSc1nc2ccccc2[nH]1)c1ccc(N2CCOCC2)cc1` here?
The growth was 113%.

`CCOC(=O)C1C(=O)C(=O)N(C(C)C)C1C(=O)OCC` (stereo unspecified) was tested. Which growth did it give?
Its growth is 123%.

`O=C(C[n+]1ccccc1Cl)c1ccc2c(c1)CCCC2` was tested. Which growth did it give?
Its growth is 79.2%.

How did the growth turn out when `O=C(/C=C/c1ccco1)Nc1ncc(Cc2ccc(F)cc2)s1` was run?
The growth was -41.6% (active).

For `O=c1[nH]c(=O)[nH]c(=S)[nH]1`, which growth is on record?
Its growth is 102%.

For `CCOc1ccc(C(=O)NCC(C)C)cc1`, which growth is on record?
Its growth is 94.9%.

How did the growth turn out when `Nc1nc(Cl)cc(Cl)n1` was run?
Its growth is 74.2%.

`Cc1ccccc1OC(=O)c1cccc(Cl)c1` was tested. Which growth did it give?
Its growth is 60.4%.

With `CCCCCCCCCCCCCCCCCCNCc1ccc(Cl)cc1` as the molecule, how does the growth read?
The growth was -65.8% (active).

With `CN1NC(c2ccccc2)NN(C)C1=O` as the molecule, how does the growth read?
Its growth is 105%.

`CC(=O)N1CCN(CCNC(=O)n2cc(-c3ccncc3)c(-c3cc(O)cc(Cl)c3)n2)CC1` was tested. Which growth did it give?
Its growth is 59.9%.

Which growth does the source give for `CCOC(=O)/C(=C\c1ccc2ccccc2c1)P(=O)(OCC)OCC` here?
The growth was 8.83% (active).

How did the growth turn out when `COc1ccc2cc(-c3ccnc4c(N=Nc5ccc(Cl)cc5)c(N)nn34)ccc2c1` was run?
The growth was 98.8%.

How did the growth turn out when `COc1cc(/C=C2\CN(S(=O)(=O)c3ccccc3)C/C(=C\c3cc(CN4CCCC4)c(O)c(OC)c3)C2=O)cc(CN2CCCC2)c1O` was run?
Its growth is -14.8% (active).

With `NS(=O)(=O)c1ccc(C(=O)NN2C(=O)c3c(Br)c(Br)c(Br)c(Br)c3C2=O)cc1` as the molecule, how does the growth read?
The growth was 103%.

For `COc1cccc(/C=C2\COc3ccc(-c4ccccc4)cc3C2=O)c1`, which growth is on record?
The growth was -47% (active).

`O=C(O)c1cccc2oc(-c3ccccc3O)nc12` was tested. Which growth did it give?
The growth was 49.8%.

How did the growth turn out when `Cn1c(=O)c2nc3c(=O)n(C)c(=O)n(C)c3nc2n(C)c1=O` was run?
The growth was 85.1%.

Which growth does the source give for `Cc1ccc(C23CCC(=O)N2CCc2cncn23)cc1` (stereo unspecified) here?
Its growth is 95.7%.

For `O=C1Nc2ccccc2/C1=C/C(=O)c1ccc(N2CCCC2)cc1`, which growth is on record?
The growth was -10.8% (active).

How did the growth turn out when `O=C(CCN1CCCCC1)c1ccc(Cl)cc1` was run?
Its growth is 111%.

For `CCCCCCCCCCCCCCCCCCn1cc(COc2ccc(C=O)cc2)nn1`, which growth is on record?
The growth was 86.7%.

Which growth does the source give for `O=C(O)c1ccccc1Nc1cccc(S(F)(F)(F)(F)F)c1` here?
The growth was 96.9%.

`Clc1ccc2c(c1)N(c1ncnc3ccc(-c4cnc5[nH]ccc5c4)cc13)CC2` was tested. Which growth did it give?
Its growth is 16.3%.

Which growth does the source give for `CC1(C)[C@@H](O)CC[C@]2(C)[C@H]3CC[C@@H]4[C@H]5[C@H](C(=O)/C=C/c6ccc(C(F)(F)F)cc6)CC[C@]5(CO)CC[C@@]4(C)[C@]3(C)CC[C@@H]12` here?
Its growth is 28.1%.

With `CCOC(=O)Nc1ccc(C(=O)/C=C/c2ccccc2)cc1` as the molecule, how does the growth read?
The growth was 45.4%.

For `C=C(CO)[C@@H]1CC[C@]2(COC3CCCCO3)CC[C@]3(C)[C@H](CC[C@@H]4[C@@]5(C)C=C(C=O)C(=O)C(C)(C)[C@@H]5CC[C@]43C)[C@@H]12` (stereo partly specified), which growth is on record?
Its growth is -59.8% (active).

Which growth does the source give for `CC(=O)NC(N)=S` here?
The growth was 70.8%.

How did the growth turn out when `Cc1ccc(Cl)cc1NC(=O)c1sc2nc3c(cc2c1N)C(=O)CCC3` was run?
Its growth is 82.2%.

`CCCCNc1nnc2n(Cc3ccccc3)c(=O)c3c4c(sc3n12)CCCC4` was tested. Which growth did it give?
Its growth is 90.5%.

For `COc1c(O)c2c3c(c1OC)-c1ccccc1CC3N(S(=O)(=O)c1ccc(C)cc1)CC2` (stereo unspecified), which growth is on record?
Its growth is 5.73% (active).

For `Nc1c(C(=O)Nc2cccc(Cl)c2)sc2ncc(Cl)cc12`, which growth is on record?
Its growth is 88.7%.

How did the growth turn out when `CCOC(=O)c1c(C)nc2c(c1N)CC(=O)N2Cc1cc(OC)c(OC)c(OC)c1` was run?
The growth was 18.8%.

`NC1CCC(Nc2nc(NCc3cc(Cl)ccc3O)c3ncn(C4CCCC4)c3n2)CC1` (stereo unspecified) was tested. Which growth did it give?
Its growth is -41.1% (active).

`CC(C)c1ccc(-n2c(=S)[nH]c3sc4cc(O)ccc4c3c2=O)cc1` was tested. Which growth did it give?
Its growth is 99.4%.

`O=C(NC1CC(F)C1)c1cc2cccnc2n1-c1ccc(Cl)c(Cl)c1` (stereo unspecified) was tested. Which growth did it give?
Its growth is 97.2%.

With `COc1ccc(C2CC(c3cc(OC)c(OC)c(OC)c3)=NN2c2ccc(S(N)(=O)=O)cc2)cc1` (stereo unspecified) as the molecule, how does the growth read?
The growth was 2.23% (active).

How did the growth turn out when `CC1(C)CC(=O)C2=C(C1)Oc1nc(N)c(C#N)c(N)c1C2c1ccc(F)cc1` (stereo unspecified) was run?
Its growth is 107%.

How did the growth turn out when `CC(=O)OC[C@H](O)[C@@]1(O)CC[C@H]2[C@@H]3CCC4=CC(=O)CC[C@]4(C)[C@H]3[C@@H](O)C[C@@]21C` was run?
Its growth is 101%.

`COc1cc2c(c(OC)c1OC)-c1ccc(N=NC(N)=S)c(=O)cc1[C@@H](NC(C)=O)CC2` was tested. Which growth did it give?
The growth was -17.7% (active).

Which growth does the source give for `O=C1c2ccccc2OC=C(c2ccccc2)N1CCCCN1CCCCC1` here?
Its growth is 58.1%.

With `O=C1/C(=C\c2ccc[nH]2)c2ccccc2N1c1ccccc1` as the molecule, how does the growth read?
Its growth is 94.4%.

`COc1ccc(-c2[nH]c3ccc(OC)cc3c2C=C(C#N)C#N)cc1` was tested. Which growth did it give?
Its growth is -43.1% (active).

`CN(C)CCOc1ccccc1NC1=C(Cl)C(=O)C(Nc2ccccc2OCCN(C)C)=C(Cl)C1=O` was tested. Which growth did it give?
Its growth is -18.9% (active).

With `Cc1csc(C#Cc2cncc(O)c2)n1` as the molecule, how does the growth read?
The growth was 110%.

Which growth does the source give for `CC1=NOCC(=O)N1` here?
The growth was 104%.
